{
  "source": "PubChem BioAssay (NCI)",
  "test_in_all_cases": "NCI-60 one-dose screen, 48 h (100 = growth as untreated, 0 = no growth, -100 = all killed)",
  "details_in_all_cases": "10 µM unless noted",
  "key": {"NCI-H23 lung": {"test_system": "NCI-H23 lung"}, "NCI-H226 lung": {"test_system": "NCI-H226 lung"}, "NCI-H322M lung": {"test_system": "NCI-H322M lung"}, "HOP-62 NSCLC": {"test_system": "HOP-62 NSCLC"}, "NCI-H460 lung": {"test_system": "NCI-H460 lung"}, "HOP-92 NSCLC": {"test_system": "HOP-92 NSCLC"}, "NCI-H522 lung": {"test_system": "NCI-H522 lung"}, "A549/ATCC NSCLC": {"test_system": "A549/ATCC NSCLC"}, "786-0 renal": {"test_system": "786-0 renal"}, "COLO 205 colon": {"test_system": "COLO 205 colon"}},
  "note": "Where “and” joins values, the source holds several entries; their conditions need not be identical. Equal entries are not always repeated. About 83,000 compounds went through this panel and 20% of them were active in at least one assay; those are over-represented in the sample as a whole.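 How to read the values: 0–100, growth inhibition (40 = 60% inhibited); 0, no net growth; -100 to 0, cell death (-40 = 40% of starting cells died; -100 = all dead).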 More than one record can exist for a structure, and the calls need not agree. Calls of active or inactive are those of the source. The calls were made as follows: active = growth percent below 10; inactive = the rest.",
  "data": [
    {"smiles": "CCOc1ccc2c(S(=O)(=O)O)cccc2c1[N+](=O)[O-]", "values": [
      {"measurement": "growth", "setting": "NCI-H23 lung", "value": "94.5% (inactive) and 102% (inactive)"},
      {"measurement": "growth", "setting": "NCI-H226 lung", "value": "97.1% (inactive) and 94% (inactive)"},
      {"measurement": "growth", "setting": "NCI-H322M lung", "value": "102% (inactive) and 104% (inactive)"},
      {"measurement": "growth", "setting": "HOP-62 NSCLC", "value": "102% (inactive) and 105% (inactive)"},
      {"measurement": "growth", "setting": "NCI-H460 lung", "value": "99.1% (inactive) and 105% (inactive)"},
      {"measurement": "growth", "setting": "HOP-92 NSCLC", "value": "104% (inactive) and 78.3% (inactive)"},
      {"measurement": "growth", "setting": "NCI-H522 lung", "value": "99.7% (inactive) and 122% (inactive)"},
      {"measurement": "growth", "setting": "A549/ATCC NSCLC", "value": "97.2% (inactive) and 101% (inactive)"},
      {"measurement": "growth", "setting": "786-0 renal", "value": "113% (inactive) and 111% (inactive)"},
      {"measurement": "growth", "setting": "COLO 205 colon", "value": "107% (inactive) and 103% (inactive)"}
    ]},
    {"smiles": "CCOc1ccc2cc(-c3nn(CC4CCN(C)CC4)c4ncnc(N)c34)ccc2c1", "values": [
      {"measurement": "growth", "setting": "NCI-H23 lung", "value": "74.2% (inactive) and 63.5% (inactive)"},
      {"measurement": "growth", "setting": "NCI-H226 lung", "value": "83.6% (inactive) and 67.7% (inactive)"},
      {"measurement": "growth", "setting": "NCI-H322M lung", "value": "92.7% (inactive) and 87.4% (inactive)"},
      {"measurement": "growth", "setting": "HOP-62 NSCLC", "value": "83.8% (inactive) and 77.2% (inactive)"},
      {"measurement": "growth", "setting": "NCI-H460 lung", "value": "96.1% (inactive) and 69.6% (inactive)"},
      {"measurement": "growth", "setting": "HOP-92 NSCLC", "value": "69.1% (inactive) and 48.8% (inactive)"},
      {"measurement": "growth", "setting": "NCI-H522 lung", "value": "87% (inactive) and 42.3% (inactive)"},
      {"measurement": "growth", "setting": "A549/ATCC NSCLC", "value": "78.3% (inactive) and 60.1% (inactive)"},
      {"measurement": "growth", "setting": "786-0 renal", "value": "80.1% (inactive) and 55.8% (inactive)"},
      {"measurement": "growth", "setting": "COLO 205 colon", "value": "89.7% (inactive) and 39.6% (inactive)"}
    ]},
    {"smiles": "CC1=C(/C=C/C(C)=C/C=C/C(C)=C/C(=O)O)C(C)(C)CCC1", "values": [
      {"measurement": "growth", "setting": "NCI-H23 lung", "value": "86.6% (inactive) and 96.1% (inactive) and 98.3% (inactive)"},
      {"measurement": "growth", "setting": "NCI-H226 lung", "value": "93% (inactive) and 92.1% (inactive) and 88.2% (inactive)"},
      {"measurement": "growth", "setting": "NCI-H322M lung", "value": "94.2% (inactive) and 101% (inactive)"},
      {"measurement": "growth", "setting": "HOP-62 NSCLC", "value": "73% (inactive) and 75.4% (inactive)"},
      {"measurement": "growth", "setting": "NCI-H460 lung", "value": "91.2% (inactive) and 91.7% (inactive) and 90.6% (inactive)"},
      {"measurement": "growth", "setting": "HOP-92 NSCLC", "value": "66.8% (inactive) and 77% (inactive) and 26.4% (inactive)"},
      {"measurement": "growth", "setting": "NCI-H522 lung", "value": "64.8% (inactive) and 79.3% (inactive)"},
      {"measurement": "growth", "setting": "A549/ATCC NSCLC", "value": "73.4% (inactive) and 88.2% (inactive) and 80.3% (inactive)"},
      {"measurement": "growth", "setting": "786-0 renal", "value": "96.6% (inactive) and 85.6% (inactive) and 102% (inactive)"},
      {"measurement": "growth", "setting": "COLO 205 colon", "value": "108% (inactive) and 93.2% (inactive) and 145% (inactive)"}
    ]},
    {"smiles": "CNc1cc(-c2cccc(OC(F)(F)F)c2)nc2ccc(N3CCCC3)cc12", "values": [
      {"measurement": "growth", "setting": "NCI-H23 lung", "value": "66.5% (inactive) and 6.85% (active) and 8.59% (active)"},
      {"measurement": "growth", "setting": "NCI-H226 lung", "value": "94.6% (inactive) and 68.5% (inactive) and -35.2% (active)"},
      {"measurement": "growth", "setting": "NCI-H322M lung", "value": "61.8% (inactive) and -4.66% (active) and 76.6% (inactive)"},
      {"measurement": "growth", "setting": "HOP-62 NSCLC", "value": "74.6% (inactive) and 45.7% (inactive) and 33.4% (inactive)"},
      {"measurement": "growth", "setting": "NCI-H460 lung", "value": "-68% (active) and -62.5% (active) and -65.4% (active)"},
      {"measurement": "growth", "setting": "HOP-92 NSCLC", "value": "-31.9% (active) and 13% (inactive) and 28.5% (inactive)"},
      {"measurement": "growth", "setting": "NCI-H522 lung", "value": "32.2% (inactive) and -63.9% (active) and -35.6% (active)"},
      {"measurement": "growth", "setting": "A549/ATCC NSCLC", "value": "-34.3% (active) and 9.17% (active) and 15.2% (inactive)"},
      {"measurement": "growth", "setting": "786-0 renal", "value": "-86% (active) and -95.3% (active) and -67.6% (active)"},
      {"measurement": "growth", "setting": "COLO 205 colon", "value": "-25.6% (active) and -81.7% (active) and -75.7% (active)"}
    ]},
    {"smiles": "CC1=C(/C=C/C(C)=C/C=C/C(C)=C/C=N/NC(=S)NC(=S)N/N=C/C=C(C)/C=C/C=C(C)/C=C/C2=C(C)CCCC2(C)C)C(C)(C)CCC1", "values": [
      {"measurement": "growth", "setting": "NCI-H23 lung", "value": "-27.2% (active) and -49.8% (active)"},
      {"measurement": "growth", "setting": "NCI-H226 lung", "value": "-66.4% (active) and -86.6% (active)"},
      {"measurement": "growth", "setting": "NCI-H322M lung", "value": "85.1% (inactive) and 63.8% (inactive)"},
      {"measurement": "growth", "setting": "HOP-62 NSCLC", "value": "-7.59% (active)"},
      {"measurement": "growth", "setting": "NCI-H460 lung", "value": "8.37% (active) and -6.69% (active)"},
      {"measurement": "growth", "setting": "HOP-92 NSCLC", "value": "-0.81% (active) and -9.45% (active)"},
      {"measurement": "growth", "setting": "NCI-H522 lung", "value": "-84.1% (active) and -88.9% (active)"},
      {"measurement": "growth", "setting": "A549/ATCC NSCLC", "value": "17.3% (inactive) and 3.05% (active)"},
      {"measurement": "growth", "setting": "786-0 renal", "value": "-41.4% (active) and -58.8% (active)"},
      {"measurement": "growth", "setting": "COLO 205 colon", "value": "-79.7% (active)"}
    ]},
    {"smiles": "NC(=O)NO", "values": [
      {"measurement": "growth", "setting": "NCI-H23 lung", "value": "102% (inactive) and 62.3% (inactive)"},
      {"measurement": "growth", "setting": "NCI-H226 lung", "value": "106% (inactive) and 74.1% (inactive)"},
      {"measurement": "growth", "setting": "NCI-H322M lung", "value": "107% (inactive) and 77.1% (inactive)"},
      {"measurement": "growth", "setting": "HOP-62 NSCLC", "value": "109% (inactive) and 73.2% (inactive)"},
      {"measurement": "growth", "setting": "NCI-H460 lung", "value": "106% (inactive) and 62.3% (inactive)"},
      {"measurement": "growth", "setting": "HOP-92 NSCLC", "value": "101% (inactive) and 60.6% (inactive)"},
      {"measurement": "growth", "setting": "NCI-H522 lung", "value": "98.7% (inactive) and 82.7% (inactive)"},
      {"measurement": "growth", "setting": "A549/ATCC NSCLC", "value": "94.8% (inactive) and 53.4% (inactive)"},
      {"measurement": "growth", "setting": "786-0 renal", "value": "103% (inactive) and 59.7% (inactive)"},
      {"measurement": "growth", "setting": "COLO 205 colon", "value": "118% (inactive) and 87.4% (inactive)"}
    ]},
    {"smiles": "CCOc1ccc(Nc2c3ccccc3nc3ccccc23)cc1", "values": [
      {"measurement": "growth", "setting": "NCI-H23 lung", "value": "92.1% (inactive) and 36.3% (inactive) and 18.6% (inactive)"},
      {"measurement": "growth", "setting": "NCI-H226 lung", "value": "-12.9% (active) and 19.1% (inactive)"},
      {"measurement": "growth", "setting": "NCI-H322M lung", "value": "99.3% (inactive) and 44.4% (inactive) and 38.3% (inactive)"},
      {"measurement": "growth", "setting": "HOP-62 NSCLC", "value": "92.5% (inactive) and 37.1% (inactive) and 42.1% (inactive)"},
      {"measurement": "growth", "setting": "NCI-H460 lung", "value": "93.6% (inactive) and 3.2% (active) and 4.66% (active)"},
      {"measurement": "growth", "setting": "HOP-92 NSCLC", "value": "72.2% (inactive) and -5.95% (active) and -4.39% (active)"},
      {"measurement": "growth", "setting": "NCI-H522 lung", "value": "10.1% (inactive) and 35.9% (inactive)"},
      {"measurement": "growth", "setting": "A549/ATCC NSCLC", "value": "87.5% (inactive) and 12.3% (inactive) and 21% (inactive)"},
      {"measurement": "growth", "setting": "786-0 renal", "value": "84.8% (inactive) and 30.1% (inactive) and 43.7% (inactive)"},
      {"measurement": "growth", "setting": "COLO 205 colon", "value": "103% (inactive) and -11.2% (active) and 24.5% (inactive)"}
    ]}
  ]
}
